Laboratory results taken from PubChem BioAssay (NCATS).
Results filed as inconclusive are left out. Active and inactive are the calls of the source. Unless noted, calls come from the whole dose curve; as a rule, active = well fitted curve in the direction sought with a large enough effect; inconclusive = small, poorly fitted or top-dose-only effect, or another doubt; inactive = no such curve, though single readings can be large; an effect the other way counts as inactive or inconclusive.

Experiments:
[1] = biological target: Cytochrome P450 2C9 (Homo sapiens) (UniProt P11712); test: qHTS Assay for Inhibitors and Substrates of Cytochrome P450 2C9 (AID 883); note: nearly all actives have a fitted effect of over 60% in size
Outline: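 CYP2C9 deoxyluciferin hydroxylation, 37C, 60 min with NADPH regeneration; 10nM enzyme, 100uM Luciferin-H (KM). Glo detection reagent stopped reaction; luminescence normalized to sulphaphenazole (57uM) full inhibition.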

[2] = biological target: Cytochrome P450 3A4 (Homo sapiens) (UniProt P08684); test: qHTS Assay for Inhibitors and Substrates of Cytochrome P450 3A4 (AID 884); note: nearly all actives have a fitted effect of over 50% in size
Outline: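 20 nM human CYP3A4 with 25 uM Luciferin-PPXE (at KM) in 200 mM KPO4, preincubated 10 min with compound; NADPH regeneration started a 60 min RT reaction. Luciferin detected by luminescence, normalized to 57 uM ketoconazole as full inhibition.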

[3] = biological target: Cytochrome P450 3A4 (Homo sapiens) (UniProt P08684); test: qHTS Assay for Activators of Cytochrome P450 3A4 (AID 885); note: nearly all actives have a fitted effect of over 65% in size
Outline: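 20nM CYP3A4 + 25uM Luciferin-PPXE (=KM), 200mM KPO4; cpd 10 min RT; NADPH regen, 60 min RT; stop w/ detection buffer, 20 min; luminescence. Normalized to 57 uM ketoconazole.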

[4] = biological target: Cytochrome P450 2C19 (Homo sapiens) (UniProt P33261); test: qHTS Assay for Inhibitors and Substrates of Cytochrome P450 2C19 (AID 899); note: nearly all actives have a fitted effect of over 60% in size
Outline: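 In 50mM KPO4, the reaction held 5nM enzyme and KM-level (10uM) Luciferin-H EGE; it ran 60 min at 37C after NADPH regeneration and a 10 min compound preincubation. Luminescence values were scaled to 57uM ketoconazole as complete inhibition.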

[5] = biological target: 3',5'-cyclic-AMP phosphodiesterase 4B (Homo sapiens) (UniProt Q07343); test: qHTS Assay for Inhibitors of PDE-IV (AID 607; active = well fitted activation curve with a large enough effect in the main read-out, with a control signal flat, not every such curve was filed as active)
Outline: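 ACTOne HEK293 cells carry a modified cAMP-gated CNG channel and express endogenous PDE4; plated 1000 cells/well, compounds up to 22.9 uM final. Membrane-potential dye fluorescence (ex 535/em 590) was read; parental cells received 10 uM forskolin + 100 uM RO 20-1724.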

[6] = Confirmation and Secondary Assay for Modulators of Hemoglobin Beta Chain Splicing at IVS2 654 locus (AID 910);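 note: per-well total GFP intensity by laser scanning cytometry after 2-day treatment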
Outline: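 HeLa cells stably carrying EGFP interrupted by mutant beta-globin IVS2-654 intron (CMV-driven) were treated with compound for 2 days at 37C; corrected splicing was scored as total peak GFP intensity per well (488 nm excitation, 500-520 nm emission).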

[7] = Cellular Toxicity (caspase-3) HepG2 (AID 654);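 note: cells exposed to compound for 16 hours before reading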
Outline: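 HepG2 cells (1500/well) in complete medium were treated with compounds for 16 hr at 37 °C. Caspase-3/7 activity was then read as luminescence from peptide-aminoluciferin cleavage. AC50 came from Hill fits, normalized to DMSO and 100 uM tamoxifen.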

[8] = Cellular Toxicity (caspase-3) HUV-EC-C (AID 656)
Outline: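 Luminescent Caspase-Glo 3/7 readout after 16 h, 37 °C compound exposure of HUV-EC-C endothelial cells, 1000 per well, complete medium. AC50 derived by Hill fitting, with DMSO as baseline and 100 uM tamoxifen as full activation.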

[9] = Cellular Toxicity (caspase-3) SHSY5Y (AID 657)
Outline: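 Luminescent Caspase-Glo 3/7 read-out, 1 hr room temperature, follows 16 hours of compound treatment of SH-SY5Y cells at 37 °C. Normalization: DMSO basal, 10 uM staurosporine as 100%; AC50 values from Hill-equation concentration-response fits.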

[10] = Cellular Toxicity (caspase-3) BJ (AID 658)
Outline: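 Luminescent aminoluciferin-substrate cleavage reports caspase 3/7 activity in normal human BJ fibroblasts after 16 hr compound exposure at 37 °C. Normalized to DMSO (basal) and 10 uM staurosporine (100%); AC50 from Hill fit of concentration-response.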

[11] = Cellular Toxicity (caspase-3) MRC-5 (AID 659); conditions: Potency: caspase-3 activation
Outline: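 Luminescence from caspase-cleaved aminoluciferin substrate (Caspase-Glo 3/7, 1 hr RT) reports caspase 3/7 activity in MRC-5 lung fibroblasts after 16 hr compound exposure. Normalized to DMSO basal and 10 uM staurosporine as 100%; AC50 from Hill fits.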

[12] = Cellular Toxicity (caspase-3) Mesangial (AID 660);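 note: cells exposed to compound for 16 h before the caspase read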
Outline: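 Human renal glomerular mesangial cells (1000/well) were treated with compounds for 16 h at 37 °C in complete medium, then caspase 3/7 activity was read by Caspase-Glo luminescence. Data were normalized to DMSO and 100 uM tamoxifen; AC50 from Hill fits.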

[13] = Cellular Toxicity (caspase-3) SK-N-SH (AID 661)
Outline: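 SK-N-SH human neuroblastoma cells (1500/well) were treated with compounds for 16 hr at 37 °C in complete medium; caspase 3/7 activity was read by Caspase-Glo luminescence. AC50 came from Hill fits of data normalized to DMSO and 10 uM staurosporine.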

[14] = Cellular Toxicity (caspase-3) H-4-II-E (AID 663);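 note: cells exposed to compound for 16 hr before readout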
Outline: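 Luminescence from caspase-cleaved aminoluciferin substrate, read 20 min after reagent addition, reports caspase 3/7 activation in rat H-4-II-E cells after 16 hr compound exposure. Normalized to DMSO (basal) and 100 uM tamoxifen (100%); AC50 from Hill fits.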

[15] = Cellular Toxicity (caspase-3) Hek293 (AID 664);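 note: cells exposed to compound for 16 h at 37 °C before readout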
Outline: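 HEK293 cells were exposed to compounds in complete medium for 16 hr at 37 °C, then caspase-3/7 activity was read by Caspase-Glo 3/7 luminescence after 20 min at room temperature. Data normalized to DMSO and 100 uM tamoxifen; AC50 from Hill fits.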

[16] = Cellular Toxicity (caspase-3) N2a (AID 665);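 note: compound exposure lasted 16 h at 37 °C before readout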
Outline: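 Mouse N2a neuroblastoma cells (1500/well) were treated with compounds for 16 h at 37 °C, then caspase-3/7 activity was read by Caspase-Glo luminescence after 1 h at room temperature. Data were normalized to DMSO and 10 uM staurosporine; AC50 from Hill fits.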

[17] = Cellular Toxicity (caspase-3) NIH 3T3 (AID 666)
Outline: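 Mouse NIH 3T3 fibroblasts (1000 cells/well) were treated with compound for 16 hr at 37°C in complete medium; caspase-3/7 activity was read by Caspase-Glo luminescence. Normalized to DMSO and 100 uM tamoxifen; AC50 from Hill fits.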

[18] = Cellular Toxicity (caspase-3) Renal Proximal Tubule (AID 667);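 note: cells exposed to compound for 16 hours at 37 °C before detection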
Outline: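 Caspase 3/7 activation measured by luminescent aminoluciferin release in primary rat proximal tubule cells after 16 hr compound exposure at 37 °C. AC50 from Hill-fitted concentration-response, scaled between DMSO and 10 uM staurosporine.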

Measured: Potency

Sequence of 3',5'-cyclic-AMP phosphodiesterase 4B (Homo sapiens) (Q07343 whole entry, looked up): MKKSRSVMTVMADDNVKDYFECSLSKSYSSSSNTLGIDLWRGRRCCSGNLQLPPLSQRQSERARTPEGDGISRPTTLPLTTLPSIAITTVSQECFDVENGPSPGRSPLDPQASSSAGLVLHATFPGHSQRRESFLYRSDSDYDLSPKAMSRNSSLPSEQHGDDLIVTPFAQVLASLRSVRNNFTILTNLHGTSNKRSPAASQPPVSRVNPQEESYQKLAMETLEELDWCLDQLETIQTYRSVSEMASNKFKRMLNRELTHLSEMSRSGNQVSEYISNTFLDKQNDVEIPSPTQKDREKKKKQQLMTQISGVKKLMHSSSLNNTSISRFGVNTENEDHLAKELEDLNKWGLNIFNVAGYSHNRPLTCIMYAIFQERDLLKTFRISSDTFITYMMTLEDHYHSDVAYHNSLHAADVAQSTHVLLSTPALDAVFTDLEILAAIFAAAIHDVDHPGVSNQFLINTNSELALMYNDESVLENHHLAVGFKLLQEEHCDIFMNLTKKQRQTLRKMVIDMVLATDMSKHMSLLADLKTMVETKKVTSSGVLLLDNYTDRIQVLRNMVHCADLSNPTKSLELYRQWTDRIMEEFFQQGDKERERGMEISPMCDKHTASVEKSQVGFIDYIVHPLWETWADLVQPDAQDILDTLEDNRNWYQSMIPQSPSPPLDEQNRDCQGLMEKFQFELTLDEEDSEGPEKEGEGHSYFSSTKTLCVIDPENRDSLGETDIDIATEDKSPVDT
Sequence of Cytochrome P450 2C9 (Homo sapiens) (P11712 whole entry, looked up): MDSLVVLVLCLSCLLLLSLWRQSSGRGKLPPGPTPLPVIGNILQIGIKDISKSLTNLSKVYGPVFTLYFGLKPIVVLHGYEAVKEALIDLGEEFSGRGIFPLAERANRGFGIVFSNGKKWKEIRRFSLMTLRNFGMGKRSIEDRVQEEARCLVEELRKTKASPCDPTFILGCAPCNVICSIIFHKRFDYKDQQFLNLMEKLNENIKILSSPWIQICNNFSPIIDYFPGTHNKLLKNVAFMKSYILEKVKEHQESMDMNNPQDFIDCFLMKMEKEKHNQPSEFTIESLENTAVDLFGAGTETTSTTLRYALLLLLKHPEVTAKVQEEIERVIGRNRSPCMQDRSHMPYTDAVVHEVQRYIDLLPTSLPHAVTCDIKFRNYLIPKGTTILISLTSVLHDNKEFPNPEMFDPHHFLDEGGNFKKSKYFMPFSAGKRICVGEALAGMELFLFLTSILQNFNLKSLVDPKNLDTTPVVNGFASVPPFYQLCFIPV
Sequence of Cytochrome P450 3A4 (Homo sapiens) (P08684 whole entry, looked up): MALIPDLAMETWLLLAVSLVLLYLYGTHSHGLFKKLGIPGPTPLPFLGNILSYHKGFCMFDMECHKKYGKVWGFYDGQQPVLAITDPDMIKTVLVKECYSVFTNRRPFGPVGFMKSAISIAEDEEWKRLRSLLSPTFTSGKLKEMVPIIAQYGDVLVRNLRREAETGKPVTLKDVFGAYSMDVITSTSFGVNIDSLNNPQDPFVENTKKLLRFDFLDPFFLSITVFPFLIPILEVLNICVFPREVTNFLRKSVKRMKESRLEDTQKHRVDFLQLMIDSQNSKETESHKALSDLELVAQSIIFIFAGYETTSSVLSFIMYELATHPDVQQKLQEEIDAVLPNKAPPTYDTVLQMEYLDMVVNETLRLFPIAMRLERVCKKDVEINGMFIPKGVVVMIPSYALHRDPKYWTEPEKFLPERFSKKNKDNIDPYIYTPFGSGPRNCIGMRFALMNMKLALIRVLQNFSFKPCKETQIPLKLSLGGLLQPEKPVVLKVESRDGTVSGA
Sequence of Cytochrome P450 2C19 (Homo sapiens) (P33261 whole entry, looked up): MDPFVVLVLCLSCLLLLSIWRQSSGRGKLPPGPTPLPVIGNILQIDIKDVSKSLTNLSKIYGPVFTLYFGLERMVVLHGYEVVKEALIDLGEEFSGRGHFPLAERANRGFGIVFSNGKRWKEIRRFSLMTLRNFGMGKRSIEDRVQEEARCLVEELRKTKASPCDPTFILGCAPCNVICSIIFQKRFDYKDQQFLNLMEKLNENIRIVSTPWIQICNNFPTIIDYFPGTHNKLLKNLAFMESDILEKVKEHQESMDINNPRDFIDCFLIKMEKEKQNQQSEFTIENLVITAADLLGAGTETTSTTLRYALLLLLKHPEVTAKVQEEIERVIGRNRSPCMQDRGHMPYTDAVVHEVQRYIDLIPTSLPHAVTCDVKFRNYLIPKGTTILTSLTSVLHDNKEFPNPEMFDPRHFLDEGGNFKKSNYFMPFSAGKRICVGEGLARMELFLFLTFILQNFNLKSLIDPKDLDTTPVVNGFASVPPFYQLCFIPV

CN(C)CCCN1c2ccccc2CCc2ccccc21
inactive: [1] | [2] | [2] | [3] | [4]

Cc1cc(N)c2ccccc2[n+]1CCCCCCCCCC[n+]1c(C)cc(N)c2ccccc21
inactive: [5] | [3] | [6]

O=c1cc(CO)occ1O
inactive: [1] | [2] | [4]

OCCN1CCN(CCCN2c3ccccc3Sc3ccc(Cl)cc32)CC1
inactive: [5] | [6]

CCN(CC)CCOC(=O)C1(C2CCCCC2)CCCCC1
inactive: [5] | [3] | [6]

CCCCCCCCCCCCOS(=O)(=O)O
inactive: [7] | [8] | [9] | [10] | [11] | [12] | [13] | [14] | [15] | [16] | [17] | [18] | [2]

C[C@]12C[C@H](O)[C@H]3[C@@H](CCC4=CC(=O)CC[C@@]43C)[C@@H]1CC[C@@H]2C(=O)CO
inactive: [7] | [8] | [9] | [10] | [11] | [12] | [13] | [14] | [15] | [16] | [17] | [18]

O=C1c2c(O)cccc2Cc2cccc(O)c21
inactive: [7] | [8] | [9] | [10] | [11] | [12] | [13] | [14] | [15] | [16] | [17] | [18] | [6]

Cc1cc2nc3c(=O)[nH]c(=O)nc-3n(C[C@H](O)[C@H](O)[C@H](O)CO)c2cc1C
inactive: [7] | [8] | [9] | [10] | [11] | [12] | [13] | [14] | [15] | [16] | [17] | [18] | [3]

CC12CCC(CC1)C(C)(C)O2
inactive: [7] | [8] | [9] | [10] | [11] | [12] | [13] | [14] | [15] | [16] | [17] | [18] | [2] | [6]

[Cl][In]([Cl])[Cl]
inactive: [7] | [8] | [9] | [10] | [11] | [12] | [13] | [14] | [15] | [16] | [17] | [18] | [2]
